Measurements from PubChem BioAssay AID1460 (National Center for Advancing Translational Sciences (NCATS), 2008).
The whole screen tested about 270,000 compounds, of which about 5,800 (2.1%) were called active. Another 16% or so got no clear call; they are omitted. This is one part of a sample in which actives are shown more often than they occur. The call rests on the fitted dose curve; in most records, active means well fitted inhibition curve with a large enough effect; inconclusive means small, poorly fitted or top-dose-only effect; inactive means flat fitted curve, though single readings scatter.

Biological target: Microtubule-associated protein tau (Homo sapiens) (UniProt P10636)
Assay: qHTS for Inhibitors of Tau Fibril Formation, Thioflavin T Binding; further: nearly all actives have a fitted effect of over 55% in size
Conditions: recombinant tau K18 P301L (four-repeat tau fragment), heparin-induced fibrillization, ThT fluorescence; series mostly up to 57.4 µM; activity, negative = inhibition: at the top concentration
Summary of the method: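 Heparin-induced (20 uM) aggregation of recombinant human K18 P301L tau, 15 uM unlabeled with 0.24 uM labeled, pH 7 acetate buffer, 6 hr at 37 C with compound. Fibrils quantified by 30 uM ThT fluorescence after 1 hr ambient incubation.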
On the % scale 0 is the no-effect control and ±100 the full control effect; potency means the concentration at half of the fitted maximal effect.

Sequence of Microtubule-associated protein tau (Homo sapiens) (P10636 561-689 P618L limits assumed): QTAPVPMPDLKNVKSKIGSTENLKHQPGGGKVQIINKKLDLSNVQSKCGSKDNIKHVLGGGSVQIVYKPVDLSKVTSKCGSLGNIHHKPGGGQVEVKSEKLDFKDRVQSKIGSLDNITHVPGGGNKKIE

activity, negative = inhibition, inactive:
CCOc1ccc(C(=O)N2CCN(CCc3ccccn3)CC2)cc1 -1.29%
COc1cc(/C=N\NC(=O)CNC(=O)c2cccc([N+](=O)[O-])c2)ccc1O -14.4%
Cc1c(Cl)cccc1-c1ccc(CNCCCSc2nnnn2C)o1 -6.19%
Cc1ccc(-c2nnc(SCc3ccccc3C)o2)cc1 -7.49%
Cc1ccc(C(=O)NCCNC(=O)c2ccccc2)cc1 -12.8%
Cc1nn(-c2ccc(F)cc2)c(-n2cccc2)c1C(=O)N1CCN(c2ccccc2)CC1 -9.64%
CCCNC(=O)c1ccc(Cn2c(SCC(N)=O)nc3ccccc3c2=O)cc1 6.62%
Fc1ccc(CSc2nc(NCc3ccccc3)c3ccccc3n2)cc1 -5.42%
CCOC(=O)C1CCCN(C(=O)Cn2ncc3c(C)n(Cc4ccc(F)cc4)c(C)c3c2=O)C1 (stereo not drawn) -5.22%
O=C(/C=C/c1ccccc1)c1ccccc1O -10.4%
Cc1cccc(C(=O)N2c3nc(-c4ccco4)nn3C3(CCCCC3)[C@@H]3CCCC[C@@H]32)c1 -1.11%
COCC(=O)N=Nc1c(O)[nH]c2ccccc12 2.47%
COc1cc(/C=N/NC(=O)Nc2ccccc2)ccc1OCCOc1ccccc1C -11.5%
CCOc1ccc(/C=N/NC(=O)CSc2ccccn2)cc1O -6.19%
CCOC(=O)c1ccccc1C(=O)N1CCOCCOCCOCC1 -6.87%
Cc1ccc(CNC(=O)Cn2c(=O)ccc3cc(S(=O)(=O)N4CCCC4)ccc32)cc1 3.36%
Cc1nc2c(-c3ccccc3)c(C)nn2c(C)c1CCC(=O)NCCc1ccccc1 -8.23%
Cc1ccc(-c2cc(-c3coc4ccccc4c3=O)c3c(n2)-c2cc(Cl)ccc2OC3)cc1 -12.1%
CCC(=O)N1N=C(c2ccc(OC)cc2)CC1c1cn(-c2ccccc2)nc1-c1cccs1 (stereo not drawn) -7.19%
CC(=O)Nc1ccc(S(=O)(=O)N2CCN(c3ccccc3)CC2)cc1 -2.11%
CCOC(=O)C1CCC(CN(Cc2ccc(OC)cc2)S(=O)(=O)c2ccc(F)c(C(=O)Nc3cc(C)ccc3C)c2)CC1 (stereo not drawn) -2.42%
CC(C)(C)c1ccc(S(=O)(=O)Nc2ccc(O)c(Sc3nc4ccccc4s3)c2)cc1 -17.4%
COc1ccc(OC)c(-c2noc(N3CCN(c4cc(Cl)ccc4C)CC3)n2)c1 -10.1%
CC1CCCN(c2cc3c(cc2F)c(=O)c(S(=O)(=O)c2cccc(Cl)c2)cn3Cc2ccccc2)C1 (stereo not drawn) -0.998%
COC(=O)c1cc(NC(=O)c2cnc(SC)nc2-c2ccccc2)cc(C(=O)OC)c1 -2.89%
CCn1cc(C(=O)NCc2ccc(C)cc2)c(=O)c2cc(S(=O)(=O)N3CCc4ccccc4C3)ccc21 8.86%
COc1ccc(NS(=O)(=O)c2cc3c(cc2C)N(C(C)=O)CCO3)cc1 -6.28%
CC(=O)N/N=C/c1cc2c(cc1[N+](=O)[O-])OCO2 4.29%
CCOC(=O)c1c(NC(=O)CCC(=O)NCc2ccco2)sc2c1CCCC2 -11.9%
CCc1ccc(CNCc2c(C(=O)O)n(Cc3ccc(F)cc3Cl)c3cc(OC)ccc23)cc1 -12.6%
CC(=O)N1c2ccc(S(=O)(=O)N3CCCCCC3)cc2CC1C(=O)NCc1ccccc1C (stereo not drawn) -5.53%
O=S(=O)(c1ccc(Br)cc1)c1nnn2c1nc(N1CCOCC1)c1sccc12 -10.4%
Cc1ccc(N2CC(NC(=O)Cc3cccs3)CC2=O)cc1 (stereo not drawn) -5.96%
CCc1ccc(NS(=O)(=O)c2ccc3[nH]cc(C(=O)NCCc4cccc(C)c4)c(=O)c3c2)cc1 -0.768%
CCN(CC)S(=O)(=O)c1cc([N+](=O)[O-])ccc1N=Nc1c(O)n(C)c2ccccc12 -9.16%
COc1ccc(C(=O)Cc2cnn(-c3ccccc3)c2)c(O)c1 -15.8%
COc1ccc(CNC(=O)CSc2n[nH]c(-c3ccc(F)cc3)n2)cc1 -4.28%
COC(=O)N/N=C/c1ccc(-c2ccc(Cl)c(Cl)c2)o1 10.7%
Cc1n[nH]c(=O)nc1N/N=C/c1cccs1 -16.7%
CCOc1ccc(C(c2c(C)[nH][nH]c2=O)c2c(C)[nH][nH]c2=O)cc1OCC -16.1%
COc1cc(/C=N\NC(=O)c2nonc2N)c(OC)cc1Br -11.8%
O=C(Nc1cnccn1)c1cccnc1 -5.4%
O=C(Nc1ccccc1F)C(c1ccccc1)N1Cc2ccccc2C1=O (stereo not drawn) -3.81%
COc1cc2nc(SCc3ccc(F)cc3)n3nc(CCn4c(C)nc5ccccc54)nc3c2cc1OC -12.9%
CCCc1nn2c(=O)cc(COC(=O)c3ccc(NC(=O)COc4ccc(F)cc4)cc3)nc2s1 3.87%
O=C(NCCc1ccccc1)C(=O)NCC(c1ccco1)S(=O)(=O)c1ccccc1 (stereo not drawn) 13.8%
CN(C(=O)CSc1nc2ccc(NC(=O)COc3ccccc3)cc2s1)c1ccccc1 -3.95%
COc1ccccc1CC(=O)Nc1ccc([N+](=O)[O-])cc1OC -15.6%
C=CCNc1scc(-c2ccccc2)[n+]1CC=C -6.04%
COc1ccc(Br)cc1/C=N/n1c(C)nnc1C -2.94%
CCOC(=O)c1ccc(CN(Cc2ccccc2)S(=O)(=O)c2ccc(Cl)cc2)cc1 2.81%
CCOC(=O)Cn1c(=O)n(-c2ccccc2OC)c2nc(-c3cccc(F)c3)nc(C(N)=O)c21 -5.02%
COc1ccc(CCNc2nc(-c3ccc(Cl)cc3)cc(C(F)(F)F)n2)cc1OC -16.6%
COC(=O)c1[nH]c2ccccc2c1NS(=O)(=O)c1ccc(OC)cc1OC -2.82%
COc1cccc(CNS(=O)(=O)c2cc3c(cc2C)n(C)c(=O)c(=O)n3C)c1 -7.39%
CC(=O)Nc1ccc(NC(=O)c2sc3nc4c(c(-c5ccc(C)cc5)c3c2N)CCC4)cc1 -8.97%
O=C1OC(NC(=O)c2ccccc2)C(N2CCOCC2)=C1Cl (stereo not drawn) -9.42%
CCc1ccc(NC(=O)CCCc2nnc3n(CCCOC)c(=O)c4sccc4n23)cc1 -2.94%
Cc1ccc(Nc2c3c(nc4ccccc24)CCC3)cc1 -3.18%
O=C(NCc1ccccc1Cl)C1CCN(c2ncnc3c2nc2n3CCCCC2)CC1 -13.8%
CCOc1cc(C2C(C(=O)Nc3ccc(OC)cc3)=C(C)Nc3nc(SC)nn32)ccc1O (stereo not drawn) -15.4%
Cc1ccc(NC(=O)Cc2ccc(NC(=O)N3CCCCc4ccccc43)cc2)cc1 0.89%
CCc1ccc(NC(=O)c2cc3c(=O)n(Cc4cccnc4)ccc3nc2C)cc1 -3.34%
COC(=O)c1scc(-c2ccccc2)c1S(=O)(=O)Nc1ccccc1 -4.33%
COc1ccccc1N1CCN(S(=O)(=O)CCNC(=O)COc2ccc(F)cc2)CC1 -9.39%
O=C(NCc1ccccn1)c1cc(-c2ccccc2Cl)on1 -10.1%
CCc1ccc(CNC(=O)c2ccc(CS(=O)c3ccc(Br)cc3)o2)cc1 (stereo not drawn) -5.94%
Cc1cccc(NC(=O)N2CCC(CN3CCc4ccccc4C3)CC2)c1C 2.46%
Cc1ccc2[nH]c3c(=O)n(CC(=O)NC(C)C)ncc3c2c1 -3.68%
COC(=O)c1sc(=S)n(-c2ccccc2)c1N -17%
Cc1ccc(-c2nnc(SCC(=O)NCc3ccccc3)nc2-c2ccc(C)cc2)cc1 -6.11%
CCOC(=O)N1CCN(CC(=O)Nc2cc(C)nn2-c2nc3ccccc3s2)CC1 -20.1%
CCc1ccc(NC(=O)c2cc(S(=O)(=O)N3CCCC(C)C3)cn2C)cc1 (stereo not drawn) 4.85%
CCc1ccc(Sc2cc(C(=O)NCCCOC(C)C)c3ccccc3n2)cc1 -15.9%
CCCN(CCC)S(=O)(=O)c1ccc(C(=O)Nc2sc3c(c2C(=O)OC)CCN(CC)C3)cc1 -9.25%
CCC1S/C(=N/N=C/c2ccco2)NC1=O (stereo not drawn) 0.34%
O=C(NC1(C(F)(F)F)N=C(c2ccccc2)N(C2CCCCC2)C1=O)c1ccccc1F (stereo not drawn) -3.93%
CCOC(=O)N1CCc2c(sc3c2C(=O)NC(c2ccccc2F)N3)C1 (stereo not drawn) -16.9%
Cc1c(CNC(C)c2ccccc2)c(C(=O)O)c(C)n1Cc1c(F)cccc1Cl (stereo not drawn) -8.01%
COC(=O)c1cc(S(=O)(=O)N2CCN(c3cc(Cl)ccc3C)CC2)c[nH]1 7.65%
CCc1ccccc1NC(=O)Cn1c(=O)n(CC2CCC(C(=O)NCCc3ccccc3)CC2)c(=O)c2ccccc21 (stereo not drawn) -5.1%

Potency, active:
COc1ccccc1Nc1c2c(nc3ccc(NC(=O)/C=C/c4cc(OC)c(OC)c(OC)c4)cc13)CCCC2 14.1 µM
Cc1ccc(Nc2nc(-c3ccc(O)cc3O)cs2)nc1 5.01 µM
Cc1ccc2sc(NNC(=O)c3ccc4c(c3)OCCO4)nc2c1C 12.6 µM
CCOC(=O)c1sc(=S)n2c1[nH]c(=O)c1ccc(C(=O)OC)cc12 7.08 µM
O=C(Nc1ccc(N2CCOCC2)cc1)c1ccc(-c2ccccc2[N+](=O)[O-])o1 2.24 µM
CC/C(=N/Nc1ccccc1)c1cnnc(SC)n1 7.08 µM
C/C(=N/Nc1nc(-c2ccccc2)c(CC(=O)O)s1)c1ccccc1 12.6 µM
CN(C)c1ccc(N/C=C/C(=O)C(F)(F)F)cc1 10 µM
CCC1=C/C(=C\c2ccc3c(c2)OCO3)C(=O)S1 15.8 µM
Cc1ccc(Cl)cc1NC(=O)C(C)n1nnc2sc(-c3ccccc3)cc2c1=O (stereo not drawn) 17.8 µM
Nc1c(C(=O)c2cccs2)sc2nsc(SCCN3CCCCC3)c12 4.47 µM
COc1ccc(/C=N/N=C2/C(=O)Nc3ccccc32)cc1O 10 µM
Cc1cc(C)c(/C=C2\C(=O)Nc3ccccc32)[nH]1 3.16 µM
NNc1nc2c(Cl)cccc2s1 22.4 µM
O=C(Oc1ccccc1C(=S)N1CCCCC1)c1cc([N+](=O)[O-])cc([N+](=O)[O-])c1 25.1 µM
O=C(NCc1ccccn1)c1ccc2nc(-c3ccco3)c(-c3ccco3)nc2c1 12.6 µM
Nc1c(-c2cccc(Cl)c2)cnn1-c1cccc([N+](=O)[O-])c1 12.6 µM
O=C1CSC(=S)N1/N=C/c1ccc(O)c([N+](=O)[O-])c1 6.31 µM
Oc1ccc(/C=N/Nc2nc(-c3ccccc3F)nc3ccccc23)c(O)c1 4.47 µM
C/C(=N\NC(=O)c1ccc(C)cc1)C1C(=O)c2ccccc2C1=O 5.01 µM
CCN1C(=O)/C(=C2\SC(N3CCCCC3)=NC2=O)c2ccccc21 11.2 µM
COC(=O)C1=C(C)NC2=C(C(=O)c3ccccc32)C1c1ccc(-c2ccc(C(=O)O)cc2)o1 (stereo not drawn) 8.91 µM
